# Measured values as given in PubChem BioAssay (NCATS).
# “And” between values parts separate entries of the source, which are not always exact repeats. Identical values can stand only once. Records with an inconclusive call do not appear. Where a call stands in place of a potency, no number is given. Where a structure was tested more than once in an assay, its records may differ in their call. The source made the active and inactive calls. Unless noted, calls follow the shape of the dose curve; as a rule, active = well fitted curve in the direction sought with a large enough effect; inconclusive = small, poorly fitted or top-dose-only effect, or another doubt; inactive = no such curve, though single readings can be large; an effect the other way counts as inactive or inconclusive.
# Experiments:
# [1] = target: Catechol O-methyltransferase (Homo sapiens) (UniProt P21964); test: Confirmatory Screen for Target Class Profiling of Small Molecule Inhibitors of Methyltransferases (AID 1745852; calls by dose curve; also: potency is read from the fitted curve at half-maximal effect); conditions: MTase-Glo luminescence, SAH detection, recombinant enzyme; measured here: COMT max response; stronger effect = lower value
# [2] = target: Guanidinoacetate N-methyltransferase (Homo sapiens) (UniProt Q14353); test: as above; conditions: MTase-Glo luminescence, SAH detection, recombinant enzyme; activity change, negative = inhibition: at 57.3 µM (top of the series) unless noted; series mostly up to 57.3 µM
# [3] = target: Nicotinamide N-methyltransferase (Homo sapiens) (UniProt P40261); test: as above; conditions: MTase-Glo luminescence, SAH detection, recombinant enzyme; measured here: NNMT max response; stronger effect = lower value
# [4] = target: Phenylethanolamine N-methyltransferase (Homo sapiens) (UniProt P11086); test: as above; conditions: MTase-Glo luminescence, SAH detection, recombinant enzyme; measured here: PNMT max response; stronger effect = lower value
# [5] = target: Glutathione peroxidase 1 (Homo sapiens) (UniProt P07203); test: Primary qHTS Assay for Inhibitors of Recombinant Selenoprotein Glutathione Peroxidase 1 (GPX1) (AID 1845191); conditions: recombinant GPX1, GR-coupled NADPH fluorescence, 15 min; series mostly up to 48.8 µM; also: nearly all actives have a fitted effect of over 65% in size
# Procedure, shortened: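 GR-coupled assay: compounds preincubated 30 min at room temperature with GPX1, then reaction started with CHP; final 10 nM GPX1, 1 mM GSH, 0.5 mM CHP, 0.5 mM NADPH, 100 nM GR, 0.01% BSA, pH 7.5 Tris buffer. NADPH fluorescence (340/450 nm) read at 0 and 15 min.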
# [6] = target: Phospholipid hydroperoxide glutathione peroxidase GPX4 (Homo sapiens) (UniProt P36969); test: Primary qHTS Assay for Inhibitors of Recombinant Selenoprotein Glutathione Peroxidase 4 (GPX4) (AID 1845192); conditions: recombinant GPX4, GR-coupled NADPH fluorescence, 15 min; series mostly up to 50 µM; also: nearly all actives have a fitted effect of over 65% in size; also: potency is read from the fitted curve at half-maximal effect
# Procedure, shortened: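 GR-coupled assay: recombinant GPX4 preincubated 30 min with compound at room temperature; final 200 nM GPX4, 1 mM GSH, 0.5 mM cumene hydroperoxide, 0.5 mM NADPH, 100 nM GR, 0.01% BSA, pH 7.5 Tris. NADPH fluorescence (340/450 nm) read at 0 and 15 min.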
# [7] = target: Luciferin 4-monooxygenase (Photinus pyralis) (UniProt P08659); test: Primary firefly luciferase (FLuc) qHTS assay for identification of artifact compounds. (AID 1845220); conditions: purified firefly luciferase, luminescence, 5 min; series mostly up to 54.1 µM; also: nearly all actives have a fitted effect of over 60% in size; also: potency is read from the fitted curve at half-maximal effect
# Procedure, shortened: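 Enzymatic FLuc inhibition assay: compounds pre-exposed to luciferin/ATP (10 uM each) for 15 min, then purified P. pyralis enzyme at 10 nM added. Read-out: luminescence at 5 min.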
# [8] = Primary fluorescence-based thiol-reactive (MSTI) qHTS assay for identification of artifact compounds. (AID 1845221); conditions: MSTI thiol-reactivity probe, 1 h; series mostly up to 53.8 µM; also: nearly all actives have a fitted effect of over 65% in size; also: potency is read from the fitted curve at half-maximal effect
# Procedure, shortened: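 First, 4 uM MSTI in 2% DMSO/PBS pH 7.4 was dispensed; next, compounds were added; then plates sat 1 h at room temperature without light. Finally, emission at 598 nm was recorded.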
# [9] = system: Nanoluciferase (engineered Oplophorus gracilirostris luciferase); test: Primary Nanoluciferase (NLuc) qHTS assay for identification of artifact compounds. (AID 1845222); conditions: NLuc-conditioned medium, Nano-Glo luminescence, 5 min; series mostly up to 54.1 µM;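 also: NLuc secreted into diluted conditioned medium of S16 cells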
# Procedure, shortened: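 S16 cell supernatant NLuc, 1:55; cpds qHTS; 15 min RT dark; Nano-Glo substrate 1:100, 5 min; luminescence; Hill fit of % inhibition.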
# [10] = Primary redox qHTS assay for identification of artifact compounds. (AID 1845223); conditions: Amplex Red/HRP redox cycling with DTT, fluorescence; series mostly up to 53.8 µM; also: potency is read from the fitted curve at half-maximal effect
# Procedure, shortened: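 Amplex Red (25 uM) and HRP (250 mU/mL) in HBSS, with compounds for 15 min, then 250 uM DTT for 30 min, room temperature, dark. Fluorescence 525/598 nm read; normalized to DMSO and 10 uM DA3003; Hill fit.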
# Chain of Nicotinamide N-methyltransferase (Homo sapiens) (P40261 whole entry, looked up): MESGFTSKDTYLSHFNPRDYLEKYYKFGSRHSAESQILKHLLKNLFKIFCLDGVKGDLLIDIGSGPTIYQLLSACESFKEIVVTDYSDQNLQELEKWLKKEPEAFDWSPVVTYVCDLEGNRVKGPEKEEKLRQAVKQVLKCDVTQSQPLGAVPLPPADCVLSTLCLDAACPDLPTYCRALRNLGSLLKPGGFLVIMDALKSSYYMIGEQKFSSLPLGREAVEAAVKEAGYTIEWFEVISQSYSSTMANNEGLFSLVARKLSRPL
# Chain of Glutathione peroxidase 1 (Homo sapiens) (P07203 whole entry, looked up): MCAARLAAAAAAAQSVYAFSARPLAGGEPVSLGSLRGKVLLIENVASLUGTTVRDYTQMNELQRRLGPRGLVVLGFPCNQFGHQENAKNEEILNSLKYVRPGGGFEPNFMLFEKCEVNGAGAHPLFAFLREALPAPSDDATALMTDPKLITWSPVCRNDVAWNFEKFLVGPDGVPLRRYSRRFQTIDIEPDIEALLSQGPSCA
# Chain of Catechol O-methyltransferase (Homo sapiens) (P21964 whole entry, looked up): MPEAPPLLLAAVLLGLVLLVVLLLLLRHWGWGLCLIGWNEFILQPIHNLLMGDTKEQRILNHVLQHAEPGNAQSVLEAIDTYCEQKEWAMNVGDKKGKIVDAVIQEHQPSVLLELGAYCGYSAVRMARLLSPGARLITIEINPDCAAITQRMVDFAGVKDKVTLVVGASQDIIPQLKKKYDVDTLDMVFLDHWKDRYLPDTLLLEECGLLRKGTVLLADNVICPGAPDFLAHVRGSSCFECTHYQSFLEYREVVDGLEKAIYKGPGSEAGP
# Chain of Phenylethanolamine N-methyltransferase (Homo sapiens) (P11086 whole entry, looked up): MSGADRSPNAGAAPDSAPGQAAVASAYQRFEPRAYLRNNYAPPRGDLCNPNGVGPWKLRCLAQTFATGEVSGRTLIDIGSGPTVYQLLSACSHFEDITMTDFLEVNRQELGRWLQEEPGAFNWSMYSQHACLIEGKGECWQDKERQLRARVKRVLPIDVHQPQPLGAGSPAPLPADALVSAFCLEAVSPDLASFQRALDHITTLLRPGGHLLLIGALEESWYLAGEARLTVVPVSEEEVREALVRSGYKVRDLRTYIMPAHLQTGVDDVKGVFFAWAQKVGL
# Chain of Phospholipid hydroperoxide glutathione peroxidase GPX4 (Homo sapiens) (P36969 whole entry, looked up): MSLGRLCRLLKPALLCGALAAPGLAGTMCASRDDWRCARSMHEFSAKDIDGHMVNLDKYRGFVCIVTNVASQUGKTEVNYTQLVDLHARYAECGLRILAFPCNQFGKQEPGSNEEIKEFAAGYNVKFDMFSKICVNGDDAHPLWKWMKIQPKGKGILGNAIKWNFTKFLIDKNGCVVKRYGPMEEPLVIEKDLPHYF
SMILES,activity [1],Potency [2],activity [3],activity [4],Potency [5],Potency [6],Potency [7],Potency [8],Potency [9],Potency [10],"activity change, negative = inhibition [2]",outcome [7],"activity, negative = inhibition [9]"
CCCSc1nc(N[C@@H]2C[C@H]2c2ccc(F)c(F)c2)c2nnn([C@@H]3C[C@H](OCCO)[C@@H](O)[C@H]3O)c2n1,-40.7%,48.2 µM (active),-50.5%,-36.5%,inactive,inactive,inactive,inactive,inactive,inactive,–,–,–
c1cc(NCCc2c[nH]c3ccccc23)cc(Nc2ccncc2)c1,-7.79%,48.2 µM (active),-26%,-13.2%,inactive,inactive,inactive,2.67 µM (active),inactive,inactive,–,–,–
CCc1c(Cl)c(O)c(Cl)c(O)c1C(=O)O[C@H]1[C@H](O)[C@H](OC)[C@H](OC/C2=C\C=C\C[C@H](O)/C(C)=C\[C@H](CC)[C@@H](O[C@@H]3OC(C)(C)[C@@H](OC(=O)C(C)C)[C@H](O)[C@@H]3O)/C(C)=C/C(C)=C/C[C@@H]([C@@H](C)O)OC2=O)O[C@@H]1C,-16.7%,–,-8.66%,-8.05%,inactive,inactive and 5.01 µM (active),inactive,–,inactive,–,-5.75% [at 29.8 µM],–,–
C/C(=N\N=C(N)N)c1cc(NC(=O)CCCCCCCCC(=O)Nc2cc(/C(C)=N/N=C(N)N)cc(/C(C)=N/N=C(N)N)c2)cc(/C(C)=N/N=C(N)N)c1,-85.9%,27.1 µM (active),-74.6%,-75.4%,inactive,inactive,–,inactive,inactive,–,–,–,–
C=C1C(=O)O[C@@H]2/C=C(\CO)CC/C=C(/C=O)C[C@@H](O)[C@@H]12,-63.7%,–,-2.02%,-2.71%,inactive,inactive,inactive,–,inactive,inactive,-8.49%,–,–
N#Cc1ccc(N2N=C3c4ccc(C(=O)O)cc4CC[C@@H]3[C@@H]2C2CCCC2)cc1Cl,7.42%,–,-82.8%,0.228%,inactive,–,inactive,inactive,inactive,inactive,-0.344%,–,–
NC(N)=NC(=O)c1cnn(-c2cccc3ncccc23)c1C1CC1,-9.86%,–,-53.6%,-5.56%,inactive,inactive,inactive,inactive,inactive,inactive,-8.74%,–,–
Fc1ccc2[nH]ccc2c1-c1nc(N2CCOCC2)c2sc(CN3CCN(CC4CC4)CC3)cc2n1,-1.17%,–,-62.5%,-22.1%,inactive,inactive,–,inactive,inactive,inactive,0%,–,–
O=C1Cc2c([nH]c3ccc(Br)cc23)-c2ncccc2N1,-8.4%,–,-15.4%,-7.69%,inactive,inactive,inactive,–,–,inactive,-5.35%,–,–
CNCCC(c1cccs1)c1ccc(O)c2ccccc12 (configuration not stated),-4.76%,–,-7.38%,-1.78%,inactive,inactive,inactive,–,inactive,–,2.71%,–,–
CC1=C(C(=O)OC2CCCCC2)C(c2ccc([N+](=O)[O-])cc2)C2=C(CC(C)(C)CC2=O)N1 (configuration not stated),-30.3%,19.2 µM (active),-8.48%,-64.1%,inactive,inactive,–,inactive,–,2.12 µM (active),–,–,–
CN(C)[C@@H]1CCc2[nH]c3ccc(NC(=O)c4ccc(F)cc4)cc3c2C1,0.841%,–,0.33%,-1.89%,inactive,inactive,inactive,–,inactive,inactive,0%,–,–
CC[N+]1(C/C2=C/CCCCCC2)CCC(NC(=O)C2c3cc(Cl)ccc3Oc3ccc(Cl)cc32)CC1 (configuration not stated),-37.4%,–,-28%,-2.38%,inactive,inactive,inactive,inactive,inactive,inactive,0%,–,–
C=C1C(=O)OC2CC(C)C(CCC(C)O)=CCC12 (configuration not stated),-95.7%,–,-3.12%,-3.4%,inactive,inactive,6.75 µM (active),–,inactive,inactive,-4.2%,–,–
CC1(C)CC[C@]2(C(=O)O)CC[C@]3(C)C(=CCC4[C@@]5(C)C[C@@H](O)[C@H](O)C(CO)(CO)C5CC[C@]43C)C2[C@@H]1O (some centres not stated),-63.1%,–,0%,6.04%,inactive,inactive,inactive,–,inactive,inactive,0% [at 29.8 µM],–,–
Cc1[nH]c2ccccc2c1CCNCc1ccc(/C=C/C(=O)NO)cc1,16.3%,–,-6%,-2.09%,inactive,inactive,inactive,–,inactive,inactive,-2.13%,–,–
CC(C)c1cc2c(N3CCN(C4=NCC(C)(C)S4)CC3)ncnc2s1,-1.24%,–,-65.8%,-7.2%,inactive,–,inactive,inactive,inactive,–,0.38%,–,–
C=C1C(=O)O[C@H]2CC(=C)[C@H]3CC[C@@](C)(O)[C@@H]3CC12 (some centres not stated),-86%,–,0%,3.31%,inactive,inactive,–,5.32 µM (active),inactive,inactive,1.75%,–,–
CCCCNc1ncc(C(=O)NCc2ccc(-n3ccnc3)cc2)c(NC2CCC(O)CC2)n1 (configuration not stated),-11.6%,–,-47.3%,-34.7%,inactive,inactive,inactive,inactive,–,inactive,-6.08%,–,–
CC1(CO)CC(O)[C@]2(C(=O)O)CCC34CC3(C=CC3[C@]5(C)C(CC[C@]34C)C(C)(CO)[C@@H](O)[C@H](O)[C@@H]5O)C2C1 (some centres not stated),-56.5%,–,-2.18%,-2.96%,inactive,inactive,inactive,–,inactive,inactive,-5.29% [at 29.8 µM],–,–
N#CSc1cc(SC#N)c(N)nc1N,-83.2%,4.08 µM (active),-72%,-48.1%,inactive,inactive,–,–,–,5.05 µM (active),–,inactive [at 11.6 µM],-17.4% [at 11.6 µM] (inactive)
